Here are results for 39 compounds from PubChem BioAssay AID651599 (National Center for Advancing Translational Sciences (NCATS), 2012).

SMILES strings stand for the structures. Results filed as inconclusive are left out. Entries that show only a call come without a potency. The source made the active and inactive calls. The call rests on the fitted dose curve; in most records, active means well fitted inhibition curve with a large enough effect; inconclusive means small, poorly fitted or top-dose-only effect; inactive means no such curve, though single readings can be large or run the other way.
Potency means the concentration at half of the fitted maximal effect.

Tumor susceptibility gene 101 protein (Homo sapiens), sequence (Q99816 whole entry, looked up, the tested form may be a part): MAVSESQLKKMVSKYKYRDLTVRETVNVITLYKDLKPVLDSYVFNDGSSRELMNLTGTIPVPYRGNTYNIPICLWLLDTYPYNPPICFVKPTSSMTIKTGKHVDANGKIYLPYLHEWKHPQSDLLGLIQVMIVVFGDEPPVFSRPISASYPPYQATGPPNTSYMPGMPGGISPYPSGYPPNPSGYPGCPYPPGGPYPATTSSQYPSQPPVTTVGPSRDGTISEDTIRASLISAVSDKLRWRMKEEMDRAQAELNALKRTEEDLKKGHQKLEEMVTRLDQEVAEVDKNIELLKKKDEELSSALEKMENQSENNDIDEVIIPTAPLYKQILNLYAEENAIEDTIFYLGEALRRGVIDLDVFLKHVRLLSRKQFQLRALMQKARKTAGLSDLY

The assay concerns the target Tumor susceptibility gene 101 protein (Homo sapiens) (UniProt Q99816). Kind of assay: qHTS Assay for Iinhibitors of HIV-1 Budding by Blocking the Interaction of PTAP/TSG101: Hit Validation in TR assay. Particulars: Tsg101 binding domain + Texas Red-labeled PTAP peptide, fluorescence polarization, 20 min; series mostly up to 57.5 µM. The essentials:
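Fluorescence polarization: Tsg101 binding domain (10 uM final) with Texas Red-labelled PTAP peptide (50 nM final) in HEPES pH 7.5, 0.15 M NaCl, Tween 20, EDTA, TCEP; 20 min binding at room temperature after compound addition.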
(In qHTS, concentration-response curves come from the screen itself.)
Consider `Nc1ccc2nc(-c3ccccc3)c(-c3ccccc3)nc2c1`, for which the Potency entry was “inactive”.

`NS(=O)(=O)c1ccc(N=Nc2c[nH]c(=O)c(O)c2)cc1`: the Potency entry is “inactive”. Under `COCCN(CCOC)Cc1c(O)ccc2c1O/C(=C\c1ccco1)C2=O` stands “inactive”; under `O=C(O)CCNc1ccc(NCCC(=O)O)c2c1C(=O)c1ccccc1C2=O`, “inactive”; under `O=C(NCc1ccco1)c1cccc2c1C(=O)c1ccc(N3CCC(Cc4ccccc4)CC3)cc1S2(=O)=O`, “inactive”. As to `O=Cc1nccc2ccccc12`, the Potency result was “inactive”. Under `COc1ccc(C(=O)c2sc3nc(C)cc(-c4cccs4)c3c2N)cc1OC` stands “inactive”; under `Cc1nn(C)c(C)c1N1C(=O)c2cccc3c(N)ccc(c23)C1=O`, “inactive”; under `N=C1/C(=C/c2coc3ccccc3c2=O)C(=O)N=C2SC(c3ccco3)=NN12`, “inactive”. Then `O=C(OCCN1C(=O)c2cccc3c(N4CCOCC4)ccc(c23)C1=O)c1cccc(Cl)c1`, with “inactive”. Under `Nc1c(C(=O)c2cccs2)sc2nsc(SCCN3CCCCC3)c12` stands “inactive”. For `CC1=CC(=C(C#N)c2nc3ccccc3s2)C=C(C)N1c1ccc(F)cc1`, the Potency result was “inactive”. As to `Cc1cc(=O)oc2ccc(OC(=O)CN3C(=O)c4cccc([N+](=O)[O-])c4C3=O)cc12`, the Potency result is “inactive”. `CCN(CC)c1ccc2c(-c3ccc(S(=O)(=O)O)cc3S(=O)(=O)[O-])c3ccc(=[N+](CC)CC)cc-3oc2c1`: the Potency is 0.13 µM (active). Under `O=C1Nc2ccc(F)cc2C12Nc1ccccc1-c1nnc(SCc3ccccc3F)nc1O2` (centres undefined) stands “inactive”; under `CCc1cc(C(=O)Nc2ccc(OC)nc2)sc1C`, “inactive”.

Take `Cc1ccc(Nc2ccc([N+](=O)[O-])ccc2=O)cc1`: the Potency entry was “inactive”.

In the case of `CCOC(=O)Cn1c(=O)c(-c2cc(Br)ccc2N)nc2ccccc21`, the Potency entry was “inactive”. Then `CCCN1C(=O)/C(=C\C=C2\N(CC)c3ccccc3C2(C)C)SC1=S`, with “inactive”; and `Cc1cc(C)n2nc3nc4c(cc3c2n1)CCCC4`, with “inactive”.

Regarding `CS(=O)(=O)Nc1nc2n(n1)C(c1ccccc1)C=C(c1ccc(Br)cc1)N2` (centres undefined), the Potency entry is “inactive”. Then `CC1=CC(=C(C#N)c2nc3ccccc3s2)C=C(C)N1c1ccc(F)cc1F`, with “inactive”; and `Cc1ccc(N2C3=C(C(=O)CC(C)(C)C3)C(c3cn(C)nc3C)C3=C2CC(C)(C)CC3=O)cc1`, with “inactive”; and `Cc1cc(/C=C2\SC(=S)NC2=O)c(C)n1-c1ccccc1`, with “inactive”. `Cc1nc(Nc2ccc(S(=O)(=O)N3CCCCC3C)cc2)c2nnn(Cc3ccccc3)c2n1` (centres undefined): the Potency result was “inactive”. For the compound `CCSC1=NSC2=NC(=O)/C(=C\c3coc4ccccc4c3=O)C(=N)N12`, the Potency result was “inactive”. Regarding `Cc1nn(-c2ccccc2)c(N2CCCC2)c1/C=C1\N=C(c2ccc(F)cc2)OC1=O`, the Potency result was “inactive”. Then `Oc1ccc2ccccc2c1N=Nc1nccs1`, with “inactive”; and `CCOC(=O)/C(C#N)=C(C)/C=C1\Sc2ccccc2N1CC`, with “inactive”; and `CN(C)CCCN1C(=O)c2cccc3c(Br)ccc(c23)C1=O`, with “inactive”. Under `Cc1ccc(N2C(=O)C3C(C(=O)c4ccccc4)=NN(c4ccccc4)C3C2=O)cc1` (centres undefined) stands “inactive”; under `C=CCn1c(=O)/c(=C/c2ccc(C)o2)s/c1=C(/C#N)C(=O)c1ccccc1`, “inactive”; under `CN1c2ccc(C=O)c3c(C=O)ccc(c23)N(C)C1(C)C`, “inactive”.

For `O=C1CCN2C=Nc3cccc4ccc1c2c34`, the Potency entry was “inactive”. As for `O=C(O)c1cc(O)c2c(c1)C(=O)c1cccc(O)c1C2=O`, the Potency result is “inactive”. As to `O=C1NC(=S)/C(=C\c2ccc(-c3ccccc3Cl)o2)S1`, the Potency entry was “inactive”. Under `CCN(CC)C1=CC2=CC(=C(C#N)C#N)CCC2CC1` (centres undefined) stands “inactive”; under `O=C(NC1CCCC1)c1cccc2c1C(=O)c1ccc(N3CCCCC3)cc1S2(=O)=O`, “inactive”. For the compound `COc1cc(C2C=C(c3cccs3)Nc3ncnn32)cc(OC)c1OC` (centres undefined), the Potency entry is “inactive”.
